Source: ChEMBL document CHEMBL4513216, “Probing the Open Global Health Chemical Diversity Library for Multistage-Active Starting Points for Next-Generation Antimalarials” (ACS Infect Dis, 2020)
Among all 69,000 compounds or so, about 8,600 (12%) showed an effect of 50% or more. Many of the other results were omitted from the sample, so strong results are more common in it than they were.

tested on: Plasmodium berghei; assay: Screen against P. berghei liver stage (PbLuc), transformed with Luciferase, at 10uM; type: functional, HepG2; settings: tested at 10 uM

Row | SMILES | INHIBITION [%]
1 | Cc1cc(C(F)(F)F)nc(CNC(=O)CCCN2CCCCC2)n1 | 48
2 | CCN(CC)c1ccc(CNS(=O)(=O)C2CCOCC2)cc1F | 62.9
3 | Cc1ccc(NC2CCN(C(=O)c3ccco3)CC2)nn1 | -17
4 | Cc1nc(Nc2nnc(C)s2)cc(C2CCCN2C2CCCC2)n1 (centres undefined) | 28
5 | CCOC(=O)CNC(=O)c1cc2n(n1)CCCO2 | -0.996
6 | CCC1CCCN(Cc2nc(N)c3ccccc3n2)C1 (centres undefined) | 36.75
7 | Cc1cc(F)ccc1NS(=O)(=O)c1cc2c(c(C(=O)O)c1)OCCO2 | 25.1
8 | CC(=O)c1cn(CCC(=O)NCCCC(=O)O)c2ccccc12 | -10.2
9 | CCN(CC)S(=O)(=O)NCC1COc2ccccc2O1 (centres undefined) | 36.9
10 | Cc1nc(N2CCC(C(O)c3nccn3C)CC2)c2cccnc2n1 (centres undefined) | -11.6
11 | C[C@@H]1CN(S(C)(=O)=O)C[C@]12CCN(Cc1cccnc1)C2=O | -28.2
12 | Cc1ncc(C)c(N2Cc3cnn(Cc4ccc(F)cc4)c3C2)n1 | 32.5
13 | O=C(NCCc1ccccn1)[C@@]12CCO[C@@H]1CCN(c1ncccn1)C2 | 34.6
14 | CNc1nc2cn(C3CC(C)(C)NC(C)(C)C3)c(=O)c-2c[nH]1 | 25.1
15 | CC(C)N1CC2(CCCN(c3ccccn3)C2)CCC1=O (centres undefined) | -9.18
16 | O=C1C[C@@H]2CC[C@H](CN1)N2C(=O)CCc1ccccc1 | 11.2
17 | Cc1cnc(N2CCC3(CC2)CCN(c2cncnc2)C3=O)nc1 | 40.8
18 | CC(=O)Nc1cccc(C(C)NCC2CCS(=O)(=O)CC2)c1 (centres undefined) | 25.8
19 | O=S(=O)(CC1CCOCC1)NCc1ncc(-c2ccccc2)o1 | 40.6
20 | CCN(CC)c1ccc2ccc(C(=O)N(C)C)cn12 | 57.1
21 | COCCS(=O)(=O)NC(C)c1ccc(-n2nc(C)cc2C)cc1 (centres undefined) | 69.7
22 | CN(C)CCO[C@H]1CN(C(=O)c2cccs2)[C@@H]2COC[C@H]12 | -19.1

Row | SMILES | INHIBITION [%]
23 | O=C(Nc1cccnc1N1CCCC1)C1CCS(=O)(=O)C1 (centres undefined) | -7.35
24 | CCN1C[C@@H]2[C@@H](OC)CCN(C(=O)Cc3ccsc3)[C@@H]2C1 | 11.2
25 | c1nc(N2CCOC(Cn3cncn3)C2)c2sccc2n1 (centres undefined) | 49.4
26 | O=C(c1cscn1)N1CCc2c(COCC3CC3)cncc2C1 | 58.4
27 | Cc1cc(F)ccc1CN1CCCC(O)(CN2CCCC2)C1 (centres undefined) | 55
28 | CCc1cnc(N2CCC3(CCN(Cc4cccc(C)c4)C3=O)C2)nc1 (centres undefined) | 60.5
29 | Cn1cc(-c2c(C#N)c(N)nc3c2CCc2[nH]ccc2-3)cn1 | 60.1
30 | O=C1CC(C(=O)NCc2ccccc2Oc2ccccc2F)CCN1 (centres undefined) | 8.38
31 | Cc1cccn2cc(CN3CCCC(c4noc(C5CC5)n4)C3)nc12 (centres undefined) | -48.6
32 | COc1cccc(C(O)CN2CCN(C(=O)c3ccsc3)CC2)c1 (centres undefined) | 53.6
33 | Cc1noc(CN(C)CC2CCCN(CCc3ccc(Cl)cc3)C2)n1 (centres undefined) | 58.5
34 | Cc1cc(-c2cc(N)c(=O)n(CC(=O)NC3CCCCC3)n2)c(C)o1 | 13.835
35 | Cc1nocc1C(=O)N1CCc2c(CN(C)C)nn(C)c2C1 | -1.12
36 | CC(C)COCCCNC(=O)NC(C)c1ccc(-n2cncn2)cc1 (centres undefined) | -12.3
37 | CC(=O)N1CCC(c2nnc3ccc(C(=O)NCC(C)C)cn23)C1 (centres undefined) | 51.2
38 | Cc1ccc(C(=O)N(Cc2cccc(F)c2)C2CC2)c(=O)[nH]1 | -30.7
39 | Fc1cnc(N2C[C@H]3CCC[C@@]3(COc3ccccn3)C2)nc1 | 76.6
40 | Cc1nn(C)c(Oc2cccc(F)c2)c1NC(=O)C1CCCO1 (centres undefined) | 29.8
41 | c1ccc(-c2nc(CN3CCn4c(nnc4C4CC4)C3)co2)cc1 | -40.2
42 | Cc1ccc(CNc2cc3[nH]c(O)nc3cc2C)cc1 | -46.3
43 | Cn1nc(C(=O)N2CCCC2)c2c1CN(CC1CCOCC1)C2 | 21.6
44 | Cn1nnc2c1CCN(Cc1ccncc1)C2COCC1CC1 (centres undefined) | 35.4

Row | SMILES | INHIBITION [%]
45 | O=C(NS(=O)(=O)c1cccnc1)C1CC(c2ccccc2)=NO1 (centres undefined) | 28.7
46 | CCn1cnnc1CNC(=O)N1CCN(c2ccc(OC)cc2)CC1 | 36.1
47 | COc1ccc(C(C)=O)cc1CN1CCn2cccc2C1C (centres undefined) | 58.5
48 | NC(=O)c1ccc(C2CCCN2C(=O)Cn2nc3ccccc3n2)s1 (centres undefined) | 19.4
49 | CC(OCC1CC1)C(=O)Nc1ncccc1I (centres undefined) | 50.4
50 | Cc1ccc(C(=O)N2CCSCC2)cc1N1CCNC1=O | 48.5
51 | COc1ccc(C(C(=O)O)N2CCCN(C3CCCCC3)CC2)cn1 (centres undefined) | 32.7
52 | Cc1nccn1-c1ccc(N2CCC(NC(C)CC(C)C)CC2)cc1 (centres undefined) | 38.5
53 | CCNc1ncc(CN(CCN(C)C)Cc2ccc(C)s2)cn1 | 35
54 | O=C(Nc1nncs1)N1CCC(c2ccc(O)cc2)CC1 | -1.45
55 | Cc1cc2n(n1)CC(CNC1CCN(Cc3ccccn3)CC1)CN2 (centres undefined) | 50.2
56 | CN1CCN(C(=O)c2cc[nH]c(=O)c2)Cc2ccccc21 | 20
57 | Cc1c[nH]c(C2COCCN2S(=O)(=O)c2cn[nH]c2)n1 (centres undefined) | -8.12
58 | O=C(COc1cccc(Cl)c1)N1CCOCC(O)(CN2CCCC2)C1 (centres undefined) | -18.9
59 | COCC(=O)N1CCO[C@H]2[C@H](OC)CC[C@@H]21 | 50
60 | CNc1nccc(C2CCCCN2Cc2cnn3cccnc23)n1 (centres undefined) | -7.66
61 | COCCNC(=O)c1cc(C(C)C)nc(N2CCCC2)n1 | 16.8
62 | Cc1ccc(C(=O)N2CCC3(CCC(=O)N(CC(N)=O)C3)CC2)cc1 | 36.8
63 | O=C(Nc1cc(C(F)(F)F)c[nH]c1=O)N1CCOCC1 | -31.8
64 | Cc1cc(CNC(=O)NC(C)c2ccc(N3CCOCC3)cc2)no1 (centres undefined) | 35.1
65 | CC(COc1ccccc1)NS(C)(=O)=O (centres undefined) | 52.6
66 | Cc1noc(CNc2ccc(CC(=O)N3CCSCC3)cc2)n1 | 32.5

Row | SMILES | INHIBITION [%]
67 | Cn1ccc(CN2CCC(NC(=O)C3CCCCC3)CC2)cc1=O | 5.907
68 | Cc1[nH]c(=O)[nH]c(=O)c1CN1CCCC(CCc2c(F)cccc2F)C1 (centres undefined) | 6.8
69 | Cc1c(C)n(CC(O)CN2CCOCC2)c2c(Cl)cccc12 (centres undefined) | 56.5
70 | CC(C)CN1CCS(=O)(=O)[C@@H]2CCN(S(=O)(=O)CC(C)C)CC[C@@H]21 | 2.41
71 | Cc1ccc(NC(=O)N2CCC3(CCC(C(=O)N(C)C)O3)CC2)cc1 (centres undefined) | 46.6
72 | Cc1cnc(CN(C)C2CCCN(Cc3noc(C4CC4)n3)C2)cn1 (centres undefined) | 10
73 | CCN1CCN(c2ccccc2NC(=O)N(C)C2CCSC2)CC1 (centres undefined) | 74.9
74 | c1cc(-c2c[nH]c([C@@H]3COCCN3Cc3ncc[nH]3)n2)ccn1 | 54.7
75 | CNC(=O)CN1CCOCC2(CN(CCC(F)(F)F)CCO2)C1 (centres undefined) | 43.9
76 | O=C(c1cscn1)N1CCc2ncc(Cn3cncn3)n2CC1 | 38.1
77 | Cc1nc(NCc2nonc2C)cc(C(C)Cn2nc(C)c(C)c2C)n1 (centres undefined) | 43.8
78 | CS(=O)(=O)N[C@@H]1COC[C@@H]2CN(Cc3ccco3)C[C@@H]21 | 18.4
79 | O=C(Cn1c(C(F)F)cc2cccnc21)NC1CCCC1 | 22
80 | N#Cc1cccc(OCCN2CCCC2C(=O)Nc2nccs2)c1 (centres undefined) | 44
81 | NCCc1cc(N2CCOCC2)nc(NC2CC2)n1 | 18.25
82 | Cc1ccccc1CN(C)C(=O)CN1CCOC(Cn2cccn2)C1 (centres undefined) | -4.16
83 | Cc1ccc(C(=O)N2CCOC(c3nc(-c4ncccn4)no3)C2)cc1 (centres undefined) | 11.1
84 | CN(C)CCNC(=O)C1Cc2nc(-c3ccccc3)sc2N1CC1CC1 (centres undefined) | 24.3
85 | COCc1noc(CCC(=O)c2ccc3c(c2)OCCO3)n1 | -41.4
86 | CCC(=O)c1ccc(OCC(=O)NCC2CCCO2)cc1 (centres undefined) | 3.48
87 | c1cnc2[nH]c(C3CCCNC3)c(CN3CCCOCC3)c2c1 (centres undefined) | -15.3
88 | Cc1ccc2nc(CN3CCN(C4CCCC4)C(=O)C3)cc(O)c2c1 | -0.529

Row | SMILES | INHIBITION [%]
89 | Cc1cc(CN(CC(N)=O)CC(C)C)no1 | 7.39
90 | CCOCc1cnc2n1CCN(C(=O)c1ccccc1)C2C (centres undefined) | 57.5
91 | CS(=O)(=O)c1cccc(C(=O)NCc2nc3cc(F)ccc3[nH]2)c1 | 64.5
92 | Cc1ccc(CN2C[C@H](C(=O)N3CCCCO3)[C@@H]3CCO[C@@H]3C2)o1 | -12.1
93 | COC(=O)CN(C)C1CCc2ccccc21 (centres undefined) | 20.1
94 | Cc1ccc(CN2CCC[C@@H]3CN(C(=O)c4ccco4)C[C@@H]32)o1 | -2.35
95 | CC(C)c1nnc2n1CCN(Cc1cccc3c1OCCO3)C2 | -67.8
96 | CC[C@@H](C)[C@H](NC(=O)Cn1ccc2c(Cl)cccc21)C(=O)O | -19.7
97 | CCc1nc(C)cn1C(=O)Nc1ccccc1 | 48.6
98 | O=C(N1CCCO1)[C@@]12CCO[C@@H]1CCN(Cc1cccnc1)C2 | 17.4
99 | O=C(CC1CC1)N1CCC2(COCc3cnc(N4CCOCC4)nc32)C1 (centres undefined) | 61.4
100 | Fc1cccc(C2CCCN2Cc2nnnn2C2CC2)c1 (centres undefined) | 31.1
101 | Cc1sc2nc(C(F)(F)F)nc(N3CCC(NS(C)(=O)=O)CC3)c2c1C | 34.4
102 | O=C(NCc1cccs1)c1[nH]nc2c1CS(=O)(=O)CC2 | -22.3
103 | CC1CN(C)CCN1Cc1cccc(C(=O)NCc2ccco2)c1 (centres undefined) | -5.9
104 | Cc1ccc(CN(CCCO)Cc2nc3ccccc3[nH]2)s1 | 29.1
105 | Cc1nonc1OCCNc1ncnc2sc3c(c12)CCNC3 | 6.94
106 | CN(C)C(=O)CN1C(=O)C[C@@H]2[C@@H]1CCN2Cc1cccc(C#N)c1 | 81.2
107 | COc1cc(N2CCC3(CCN(Cc4cccnc4)C3=O)C2)ncn1 (centres undefined) | 91
108 | CN1CCOC(CNCc2csc(C3CCCCC3)n2)C1 (centres undefined) | 13.6
109 | Cc1cccc(CN2C(=O)CC[C@@H]3[C@H]2CCN3Cc2cccnc2)n1 | 31.1
